Screens: PubChem, National Center for Advancing Translational Sciences (NCATS)
An excerpt weighted towards active compounds, which were near 6% of everything screened.
DRD3 agonist – activates the human D3 dopamine receptor; P35462; D3R DiscoveRx beta-arrestin cells, luminescence, 90 min; max activation, %; 0.58% of 410,000 active; in the data active means max activation above about 30%; further: 0% is about no effect
Target sequence (P35462 whole entry, looked up): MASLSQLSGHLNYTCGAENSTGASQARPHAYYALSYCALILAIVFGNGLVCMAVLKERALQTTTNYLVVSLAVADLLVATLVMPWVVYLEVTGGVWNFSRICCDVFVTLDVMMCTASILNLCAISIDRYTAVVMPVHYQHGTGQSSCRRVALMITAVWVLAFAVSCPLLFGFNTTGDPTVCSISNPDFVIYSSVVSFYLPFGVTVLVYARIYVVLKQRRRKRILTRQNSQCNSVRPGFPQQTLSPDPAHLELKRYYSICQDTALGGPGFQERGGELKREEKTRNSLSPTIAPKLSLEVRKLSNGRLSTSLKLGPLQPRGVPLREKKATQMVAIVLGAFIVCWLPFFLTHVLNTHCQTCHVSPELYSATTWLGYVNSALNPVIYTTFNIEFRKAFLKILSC
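Agonist-mode cell screen: cells plated at 1500/well and incubated overnight at 37 °C, then exposed to library compounds for 90 min at 37 °C. Detection reagent was added for 30–60 min at room temperature, and luminescence was read.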
Chronic BCR inh – blocks chronic active B-cell receptor signaling; ABC-DLBCL IkBa-CBG/CBR reporter, luminescence ratio, 4 h; Potency, µM (series often up to 46.1 µM), for inactives: top-dose activity change, negative = inhibition, actives largely listed as inhibitors; 0.05% of 340,000 active; AID 493014; active means well fitted inhibition curve with a large enough effect in the signal ratio, with a control signal flat, not every such curve was filed as active; inconclusive means small, poorly fitted or top-dose-only effect, or effect the other way, or a change in a side signal; the % refers to the signal ratio;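 further: potency means the concentration at half of the fitted maximal effect; plate controls were basal doxycycline-induced cells for no effect and cells given 10 µM MG132 for full effect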
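TMD8 human ABC-DLBCL cells with doxycycline-inducible IκBα–green luciferase fusion and unfused red luciferase, in 0.5% FBS medium; compounds up to 46 uM, 4 h at 37C. Green/red luminescence ratio, filter-overlap corrected, fitted to concentration-response curves.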
D1 ag – activates the human D1 dopamine receptor | HEK293 T-REx D1 cells, calcium flux, agonist mode | activation, % at 2 µM | 1% of 360,000 active | AID 504660; in the data active means activation above about 30%; further: 0% is about no effect
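Inducible HEK293 T-REx D1 cells, force-coupled to calcium signalling, were plated at 4000 cells/well with tetracycline and held overnight at 30 C. After no-wash calcium dye loading, compound-evoked calcium rise over 180 s flagged agonists.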
D1 antag – blocks dopamine activation of the human D1 receptor. 3.2% of 360,000 active. HEK293 TREx D1 cells, calcium flux, dopamine EC80; stronger effect = lower value. activity change, negative = inhibition, % at 10 µM; in the data active means activity change below about -30%; further: on the % scale 0 is the no-effect control and ±100 the full control effect
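Compound effects on dopamine-evoked calcium signalling were measured in tetracycline-induced HEK293 Trex D1 cells. Dopamine at EC80 followed a 180 s compound pre-read, and fluorescence was tracked kinetically for 180 s more.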
DRD3 antagonist – blocks the human D3 dopamine receptor. P35462. D3R cells, DiscoveRx beta-arrestin luminescence, antagonist mode; stronger effect = lower value. max response, negative = inhibition, %. 2.5% of 360,000 active. AID 652054; in the data active means max response below about -50%; inconclusive means no clear call, values can overlap the other calls; further: on the % scale 0 is the no-effect control and ±100 the full control effect
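Cells expressing the human receptor were seeded at 1500 cells/well, incubated overnight at 37 degrees C in 5% CO2, then exposed to library compounds with dopamine controls for 90 minutes at 37 degrees C before luminescent detection.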
D1 potentiator – human D1 dopamine receptor positive modulation | P21728 | HEK293 TREx D1 cells, calcium flux, dopamine EC20 potentiation | potentiation, % at 10 µM | 0.036% of 360,000 active | AID 504651; in the data active means potentiation above about 30%; further: 0% is about no effect
An asterisk follows results filed as active; ? = inconclusive; . = not tested or not shown; ! = not confirmed by another sample.

SMILES	DRD3 agonist	Chronic BCR inh	D1 ag	D1 antag	DRD3 antagonist	D1 potentiator
COc1cc(NC(=O)N2CCC3(CC2)Nc2ccccc2-n2cccc23)cc(OC)c1OC	-7	.	1	0	.	-2
CCOC(=O)c1sc(NS(=O)(=O)c2ccc(F)cc2)nc1C	4	10%	3	0	15	-5
CCNC(=O)C1(C)CCCN(Cc2ccc(-c3ccccc3)o2)C1 (centres undefined)	-18	.	.	.	?	.
Nc1ccc2nc(-c3ccccc3)c(-c3ccccc3)nc2c1	2	0%	61*	0	-6	9
O=c1c2ccccc2nc(/C=C/c2cccc3ccccc23)n1-c1ccc(F)cc1F	-27	6%	1	4	.	-2
CCCN(CCC)CCCNC(=O)c1cc2c(=O)[nH]c3ccccc3c2s1	-12	-1%	7	7	-3	-4
c1ccc(CCNc2ccnc3cc4ccccc4cc23)cc1	-6	?	34*	-82*	-12	-17
O=c1[nH]c(=O)n([C@H]2C[C@H](O)[C@@H](CO)O2)cc1C(F)(F)F	90*!	?	1	-24	24	-4
COc1ccc(S(=O)(=O)N2CCCCCC2)cc1NC(=O)CCNC(=O)c1ccccc1Cl	1	.	.	.	15	.
Cc1cccc(OC2CCN(Cc3c(C(=O)N4CCCC4)nc4ccccn34)CC2)c1	-10	-6%	7	-44*	3	-1
CC(=O)N(C1=C(Cl)C(=O)c2ccccc2C1=O)C1CCCCC1	-41	?	1	-35*	-85*	-15
COC(=O)C[C@@H]1C=C[C@@H](NC(C)=O)[C@@H](CO)O1	10	.	.	.	7	.
CCCOc1ccc(NC(=O)C(=O)NCCCN2CCOCC2)cc1	5	.	2	-6	.	-2
CC1COc2c(N3CCN(C)CC3)c(F)cc3c(=O)c(C(=O)O)cn1c23 (centres undefined)	-93	-2%	0	-9	-100*	2
O=P(O)(O)C(O)(Cc1cnc2ccccn12)P(=O)(O)O	-5	.	.	.	.	.
Cc1cccc(CCNC(=O)C2CCCN(S(=O)(=O)c3ccc4c(c3)oc(=O)n4C)C2)c1 (centres undefined)	4	.	-1	-50*	.	-3
O=C(Cn1cnc2ccccc21)OCC(=O)N1CCCc2ccccc21	2	4%	8	-61*	35	-1
Cc1ccc(O)c(C(=O)CC(=O)c2ccccc2Cl)c1	2	1%	1	-15	-9	-4
COc1cccc(OCC(=O)NNC(=O)c2ccc3ccccc3c2O)c1	4	?	9	-37*	12	-6
O=C(CSc1nc2ccccc2s1)N1c2ccccc2Sc2ccc(Cl)cc21	5	1%	2	-49*	-25	-10
CNS(=O)(=O)c1cccc(C(=O)NCC(c2cccs2)N(C)C)c1 (centres undefined)	-7	-18%	2	-9	-72*	-8
O=C(NCc1ccccc1)c1cc(C2COCCN2C(=O)c2ccc3c(c2)CCO3)on1 (centres undefined)	2	.	.	.	17	.
CCN(CC)S(=O)(=O)c1ccc2c(c1)N(CC(=O)N1CCN(c3ccccc3F)CC1)C(=O)CO2	-3	.	4	-8	.	0
O=C(CSc1nc2nc3c(cc2c(=O)n1-c1ccccc1)CCCC3)Nc1ccccc1	3	?	3	-10	4	-7
CC(C)(C)c1nc(CN2CCOCC2)ccc1O	-3	-17%	20	4	-18	-5
SMILES	DRD3 agonist	Chronic BCR inh	D1 ag	D1 antag	DRD3 antagonist	D1 potentiator
CC(C(=O)Nc1ccc(F)c(Cl)c1)N1Cc2ccccc2C1=O (centres undefined)	-8	.	1	15	.	-1
Cc1cc(Br)cn2c(Cc3ccsc3)c(-c3ccco3)nc12	-15	.	.	.	-56*	.
Cc1c(C2Nc3ccccc3NC3=C2C(=O)CC(C)(C)C3)cnn1C (centres undefined)	-3	?	0	-1	-71*	3
CC(NC(=O)Nc1cccc(Cl)c1)C(c1cccs1)N1CCCC1 (centres undefined)	-13	?	113*	34	?	-4
Cc1ccc(C)c(Nc2cc(C(=O)NCCCN(C)C3CCCCC3)c3ccccc3n2)c1	-11	.	54*	-34*	.	2
O=C(NCCN1C(=O)S/C(=C\c2ccc(Cl)c([N+](=O)[O-])c2)C1=O)C1=COCCO1	-8	?	8	-57*	-55*	-6
CN(CC(=O)Nc1ccc(F)c(F)c1F)c1ncnc2sccc12	-4	-2%	8	-9	3	-11
COc1ccc(-n2nc(C(=O)N(C)c3cc(C)ccc3C)c3c4ccccc4n(C)c3c2=O)cc1Cl	-8	.	0	-8	.	2
Cc1cccc(N2C(N)=C(C#N)C(C#N)(C#N)C2c2ccccc2)c1 (centres undefined)	7	.	-1	10	24	4
COC(=O)c1nnn(CC(=O)NC(=O)Nc2ccccc2F)c1C(=O)OC	1	-20%	5	5	-9	-6
CCc1ccc(NCc2cc3cc4c(cc3n(CC(=O)Nc3cccc(OC)c3)c2=O)OCO4)cc1	-7	.	56*	3	.	-2
Cc1ccccc1NS(=O)(=O)c1ccc(C(=O)NCC(c2ccco2)N(C)C)cc1 (centres undefined)	-14	0%	9	7	-57*	-4
COc1ccc(C2C(=O)N(C3CCCCCC3)CC(=O)N2Cc2ccccc2)cc1 (centres undefined)	-14	-5%	-3	-6	.	-1
CC(C)Cn1c(SCC(=O)NC2CC2)nc2ccccc21	5	.	.	.	-2	.
Cc1cccc(N2CCN(C(=O)/C=C/c3cccs3)CC2)c1C	43*	1%	8	-42*	3	-7
CC1=C(C(=O)Nc2cccc(C(F)(F)F)c2)C2(CCCCC2)OC1=O	-5	.	5	-20	.	-4
CCN(CC)CCCNC(=O)c1ccc(-c2nc(CN3CCc4ccccc43)c(C)o2)cc1	4	.	7	-7	.	-1
CNc1snc(C)c1C(=O)OC(C)C(=O)Nc1cccc(C)c1 (centres undefined)	8	-9%	.	.	6	.
